PubChem BioAssay (EPA / NIEHS)
Results filed as inconclusive are left out. The source made the active and inactive calls. Rule for the calls, unless noted: active = hit-call score of the fitted dose curve at least 0.9, where 1 is the maximum; inactive = score below 0.9.

Legend:
[1] = biological target: Paired box protein Pax-6 (Homo sapiens) (UniProt P26367); experiment: ATG_Pax6_CIS: Attagene CIS-FACTORIAL HepG2 Assay for human Paired Box 6 (PAX6) (AID 2282956); details: HepG2 CIS-FACTORIAL PAX6 reporter transcription, RNA readout; actives raise or lower the signal
Paired box protein Pax-6 (Homo sapiens), sequence (P26367 whole entry, looked up): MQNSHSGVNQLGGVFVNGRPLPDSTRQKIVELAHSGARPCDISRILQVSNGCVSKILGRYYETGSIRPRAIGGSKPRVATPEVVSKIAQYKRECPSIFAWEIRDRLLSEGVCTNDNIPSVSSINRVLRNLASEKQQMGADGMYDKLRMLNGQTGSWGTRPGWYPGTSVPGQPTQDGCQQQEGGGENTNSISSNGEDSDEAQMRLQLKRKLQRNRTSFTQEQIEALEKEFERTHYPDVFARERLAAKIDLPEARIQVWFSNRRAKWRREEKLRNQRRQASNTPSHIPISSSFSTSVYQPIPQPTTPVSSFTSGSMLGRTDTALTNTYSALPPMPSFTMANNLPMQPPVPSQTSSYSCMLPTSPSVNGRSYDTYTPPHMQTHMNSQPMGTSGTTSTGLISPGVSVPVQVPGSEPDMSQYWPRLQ
Summary of the method: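 Multiplexed cis-reporter HepG2 system; 24 h treatment; reporter mRNA read by RT-PCR/CE fluorescence; bidirectional fit vs DMSO.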

[2] = ATG_PXRE_CIS: Attagene CIS-FACTORIAL HepG2 Assay for human Pregnane X Receptor Element (PXRE) (AID 2282957); details: HepG2 Attagene CIS-FACTORIAL PXRE reporter, mRNA; actives raise or lower the signal
Summary of the method: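 Multiplexed cis-reporter assay in transiently transfected human HepG2 cells; 24 h chemical exposure. Reporter transcripts quantified by RT-PCR with fluorescent labeling and capillary electrophoresis.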

[3] = ATG_PPRE_CIS: Attagene CIS-FACTORIAL HepG2 Assay for human Peroxisome Proliferator-activated Response Element (PPRE) (AID 2282958); details: HepG2 PPRE cis-element reporter, Attagene transcription factor profiling; actives raise or lower the signal
Summary of the method: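 Multiplexed reporter transcription units under cis-regulatory promoters were transfected into HepG2 cells to capture endogenous factor activity. A 24 h incubation preceded RNA isolation and fluorescent RT-PCR fragment analysis.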

[4] = ATG_RORE_CIS: Attagene CIS-FACTORIAL HepG2 Assay for human RAR-related Orphan Receptor Element (RORE) (AID 2282959); details: HepG2 Attagene cis-factorial RORE reporter, mRNA; actives raise or lower the signal
Summary of the method: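 Fluorescence intensity of reporter-specific cDNA fragments, separated by capillary electrophoresis, gives the signal. Source: HepG2 liver cells transiently transfected with cis-element reporters and exposed 24 h; DMSO-normalized bidirectional fit.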

[5] = ATG_Sox_CIS: Attagene CIS-FACTORIAL HepG2 Assay for human SRY-box transcription factor (SOX) (AID 2282960); details: HepG2 Attagene cis-factorial SOX reporter, mRNA; actives raise or lower the signal
Summary of the method: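 After 24 h of chemical treatment, transfected HepG2 reporter cells are lysed for total RNA. Transcript levels come from RT-PCR with labelled primer extension and capillary electrophoresis, analysed bidirectionally versus DMSO.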

[6] = biological target: Transcription factor Sp1 (Homo sapiens) (UniProt P08047); experiment: ATG_Sp1_CIS: Attagene CIS-FACTORIAL HepG2 Assay for human Specificity Protein 1 (Sp1) (AID 2282961); details: HepG2 Sp1 cis-reporter transcription, actives raise or lower the signal
Transcription factor Sp1 (Homo sapiens), sequence (P08047 whole entry, looked up): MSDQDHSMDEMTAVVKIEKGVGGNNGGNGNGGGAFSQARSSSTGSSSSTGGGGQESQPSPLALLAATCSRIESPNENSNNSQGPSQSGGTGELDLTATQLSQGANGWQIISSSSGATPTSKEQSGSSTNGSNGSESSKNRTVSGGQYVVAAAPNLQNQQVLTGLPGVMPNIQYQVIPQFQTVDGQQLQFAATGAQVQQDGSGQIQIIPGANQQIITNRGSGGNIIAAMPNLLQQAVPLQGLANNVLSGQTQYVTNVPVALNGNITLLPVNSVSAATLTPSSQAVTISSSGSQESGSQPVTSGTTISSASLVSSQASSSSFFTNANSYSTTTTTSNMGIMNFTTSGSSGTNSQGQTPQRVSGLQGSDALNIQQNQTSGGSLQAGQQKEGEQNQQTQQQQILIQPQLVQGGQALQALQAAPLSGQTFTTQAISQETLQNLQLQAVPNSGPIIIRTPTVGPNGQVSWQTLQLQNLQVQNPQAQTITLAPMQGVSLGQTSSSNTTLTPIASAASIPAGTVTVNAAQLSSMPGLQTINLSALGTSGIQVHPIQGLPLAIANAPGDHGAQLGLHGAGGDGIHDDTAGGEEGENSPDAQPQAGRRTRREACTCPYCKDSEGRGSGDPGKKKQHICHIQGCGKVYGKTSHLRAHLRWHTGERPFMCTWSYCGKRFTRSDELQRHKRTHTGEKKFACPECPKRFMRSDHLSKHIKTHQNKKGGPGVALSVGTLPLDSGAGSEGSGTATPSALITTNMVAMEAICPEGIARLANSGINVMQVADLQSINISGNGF
Summary of the method: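 Sp1-driven reporter mRNA, read as capillary electrophoresis fluorescence after RT-PCR, in transiently transfected HepG2 cells dosed for 24 h; signal change in either direction relative to DMSO.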

[7] = ATG_SREBP_CIS: Attagene CIS-FACTORIAL HepG2 Assay for human Sterol Regulatory Element Binding (SREBP) (AID 2282962); details: HepG2 Attagene cis-factorial SREBP reporter, mRNA; actives raise or lower the signal
Summary of the method: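 mRNA induction of transfected cis-promoter reporters in HepG2 cells, 24 h post-dose. Detection: RT-PCR with 6-FAM-labelled products, HpaI digest, capillary electrophoresis. DMSO served as negative control and baseline.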

[8] = biological target: Signal transducer and activator of transcription 3 (Homo sapiens) (UniProt P40763); experiment: ATG_STAT3_CIS: Attagene CIS-FACTORIAL HepG2 Assay for human Signal Transducer and Activator of Transcription 3 (STAT3) (AID 2282963); details: HepG2, Attagene cis-factorial STAT3 reporter transcription; actives raise or lower the signal
Signal transducer and activator of transcription 3 (Homo sapiens), sequence (P40763 whole entry, looked up): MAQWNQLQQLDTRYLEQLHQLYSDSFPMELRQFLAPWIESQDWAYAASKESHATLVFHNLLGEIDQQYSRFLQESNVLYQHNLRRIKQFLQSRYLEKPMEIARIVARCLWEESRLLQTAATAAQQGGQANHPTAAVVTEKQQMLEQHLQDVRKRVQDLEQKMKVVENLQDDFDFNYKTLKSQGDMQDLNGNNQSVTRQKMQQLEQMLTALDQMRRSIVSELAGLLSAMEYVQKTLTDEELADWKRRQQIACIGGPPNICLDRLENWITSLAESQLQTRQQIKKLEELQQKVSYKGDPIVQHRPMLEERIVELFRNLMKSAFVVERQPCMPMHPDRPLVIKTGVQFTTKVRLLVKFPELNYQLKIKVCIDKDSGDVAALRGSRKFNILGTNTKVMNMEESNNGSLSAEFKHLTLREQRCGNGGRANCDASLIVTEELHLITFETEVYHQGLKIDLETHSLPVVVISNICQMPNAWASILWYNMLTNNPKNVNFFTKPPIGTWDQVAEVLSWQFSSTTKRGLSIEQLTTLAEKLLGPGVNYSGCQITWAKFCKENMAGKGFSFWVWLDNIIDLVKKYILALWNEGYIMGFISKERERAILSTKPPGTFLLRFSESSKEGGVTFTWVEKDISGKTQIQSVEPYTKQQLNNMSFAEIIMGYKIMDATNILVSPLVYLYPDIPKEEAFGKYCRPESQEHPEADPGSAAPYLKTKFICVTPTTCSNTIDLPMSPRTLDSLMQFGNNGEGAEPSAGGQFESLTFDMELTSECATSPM
Summary of the method: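 HepG2 cells transiently transfected with cis-element-driven multiple reporter transcription units; after 24 h chemical exposure, reporter mRNA measured by RT-PCR, 6-FAM primer-extension labelling, HpaI digestion and capillary electrophoresis. Bidirectional fitting versus DMSO baseline.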

[9] = ATG_TA_CIS: Attagene CIS-FACTORIAL HepG2 Assay for human TA Basal Promoter (AID 2282964); details: HepG2 Attagene CIS-factorial TA basal promoter reporter; actives raise or lower the signal
Summary of the method: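 Transient MRTU transfection of HepG2 preceded 24 h compound exposure. Reporter mRNA levels were then read by RT-PCR with capillary electrophoresis, and this background-control endpoint was fitted bidirectionally to DMSO.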

[10] = ATG_TAL_CIS: Attagene CIS-FACTORIAL HepG2 Assay for human TAL Basal Promoter (AID 2282966); details: HepG2 Attagene cis-factorial TAL promoter reporter; actives raise or lower the signal;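 note: background control endpoint measuring basal TAL promoter reporter mRNA not a specific factor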
Summary of the method: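 Steps: transfect HepG2 with multiple reporter transcription units; dose 24 h; isolate RNA, reverse-transcribe, PCR-amplify, label with 6-FAM, digest with HpaI; resolve by capillary electrophoresis. Bidirectional fitting against DMSO baseline.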

[11] = ATG_TGFb_CIS: Attagene CIS-FACTORIAL HepG2 Assay for human Transforming Growth Factor (TGF) (AID 2282967); details: HepG2 Attagene CIS TGFb reporter, mRNA transcription; actives raise or lower the signal
Summary of the method: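 After a 24-hour incubation with compound, transfected HepG2 cells were lysed for RNA; reporter cDNA was amplified, fluorescently end-labeled and separated by CE. DMSO served as baseline for bidirectional fits.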

[12] = biological target: Nuclear receptor subfamily 1 group I member 3 (Homo sapiens) (UniProt Q14994); experiment: ATG_CAR_TRANS: Attagene TRANS-FACTORIAL HepG2 Assay for human Constitutive Androstane Receptor (CAR) (AID 2282969; active = hit-call score of the fitted dose curve at least 0.9, where 1 is the maximum;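 note: activators raise reporter mRNA above DMSO so AC50 marks induction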); details: HepG2 Attagene TRANS-FACTORIAL CAR reporter
Nuclear receptor subfamily 1 group I member 3 (Homo sapiens), sequence (Q14994 whole entry, looked up, the tested form may be a part): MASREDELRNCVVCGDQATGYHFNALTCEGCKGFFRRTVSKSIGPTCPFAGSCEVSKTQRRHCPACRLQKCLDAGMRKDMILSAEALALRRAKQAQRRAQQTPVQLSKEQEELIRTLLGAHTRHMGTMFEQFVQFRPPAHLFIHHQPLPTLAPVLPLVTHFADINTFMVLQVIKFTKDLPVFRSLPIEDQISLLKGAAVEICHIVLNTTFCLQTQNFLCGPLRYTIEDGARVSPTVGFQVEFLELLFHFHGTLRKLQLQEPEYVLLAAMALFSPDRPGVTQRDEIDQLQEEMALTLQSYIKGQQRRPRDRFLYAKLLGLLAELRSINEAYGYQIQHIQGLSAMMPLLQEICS
Summary of the method: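 HepG2 cells transiently transfected with multiplexed GAL4-UAS reporter units expressing chimeric NR-Gal4 proteins; compound exposure 24 h. Reporter mRNA measured by RT-PCR, 6-FAM labelling, HpaI digestion and capillary electrophoresis; gain-of-signal fitted against DMSO baseline.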

[13] = biological target: X-box-binding protein 1 (Homo sapiens) (UniProt P17861); experiment: ATG_Xbp1_CIS: Attagene CIS-FACTORIAL HepG2 Assay for human X-box Binding Protein 1 (XBP1) (AID 2282972); details: HepG2 XBP1 cis-element reporter, Attagene multiplex; actives raise or lower the signal
X-box-binding protein 1 (Homo sapiens), sequence (P17861 whole entry, looked up, the tested form may be a part): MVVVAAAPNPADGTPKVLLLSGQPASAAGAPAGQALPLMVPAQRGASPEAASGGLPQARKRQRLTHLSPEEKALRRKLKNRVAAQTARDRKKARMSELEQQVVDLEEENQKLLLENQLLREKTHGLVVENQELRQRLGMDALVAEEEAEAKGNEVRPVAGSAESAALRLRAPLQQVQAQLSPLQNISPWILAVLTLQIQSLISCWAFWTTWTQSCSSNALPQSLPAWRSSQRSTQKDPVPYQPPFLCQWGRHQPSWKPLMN
Summary of the method: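 Fluorescence-labelled cDNA fragments from reporter transcripts, separated by capillary electrophoresis, give the signal. Source: HepG2 cells transfected with promoter-driven reporter units, harvested 24 h post-dose. DMSO served as reference for bidirectional curve fitting.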

[14] = ATG_GAL4_TRANS: Attagene TRANS-FACTORIAL HepG2 Assay for GAL4 (Internal Marker) (AID 2282976; active = hit-call score of the fitted dose curve at least 0.9, where 1 is the maximum); details: HepG2 Attagene TRANS GAL4 internal marker reporter
Summary of the method: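 Liver HepG2 line bearing multiplexed GAL4-UAS reporter constructs; 24 h chemical treatment. Transcripts were quantified as fluorescent fragments on capillary electrophoresis after RT-PCR and HpaI cut, with activity fitted upward from DMSO.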

[15] = ATG_TCF_b_cat_CIS: Attagene CIS-FACTORIAL HepG2 Assay for human T-Cell-Factor with beta-catenin (TCF/b-cat) (AID 2282965); details: HepG2 TCF/beta-catenin cis-reporter transcription, actives raise or lower the signal
Summary of the method: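 HepG2 cells transiently transfected with multiple cis-promoter-regulated reporter transcription units, so endogenous transcription factor activity is measured. Reporter mRNA read 24 hours after dosing by RT-PCR, fluorescent labelling and capillary electrophoresis; bidirectional fitting against DMSO.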

[16] = ATG_VDRE_CIS: Attagene CIS-FACTORIAL HepG2 Assay for human Vitamin D Receptor Element (VDRE) (AID 2282968); details: HepG2 VDRE cis-reporter transcription, actives raise or lower the signal
Summary of the method: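 HepG2 cells transiently transfected with cis-element reporter units, dosed 24 h; reporter mRNA measured by RT-PCR, 6-FAM labeling, HpaI digestion and capillary electrophoresis. Activity fitted bidirectionally against DMSO baseline.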

[17] = biological target: Estrogen receptor (Homo sapiens) (UniProt P03372); experiment: ATG_ERa_TRANS: Attagene TRANS-FACTORIAL HepG2 Assay for human Estrogen Receptor alpha (ERa) (AID 2282970; active = hit-call score of the fitted dose curve at least 0.9, where 1 is the maximum); details: HepG2 Attagene TRANS ERa GAL4 reporter, mRNA
Estrogen receptor (Homo sapiens), sequence (P03372 whole entry, looked up, the tested form may be a part): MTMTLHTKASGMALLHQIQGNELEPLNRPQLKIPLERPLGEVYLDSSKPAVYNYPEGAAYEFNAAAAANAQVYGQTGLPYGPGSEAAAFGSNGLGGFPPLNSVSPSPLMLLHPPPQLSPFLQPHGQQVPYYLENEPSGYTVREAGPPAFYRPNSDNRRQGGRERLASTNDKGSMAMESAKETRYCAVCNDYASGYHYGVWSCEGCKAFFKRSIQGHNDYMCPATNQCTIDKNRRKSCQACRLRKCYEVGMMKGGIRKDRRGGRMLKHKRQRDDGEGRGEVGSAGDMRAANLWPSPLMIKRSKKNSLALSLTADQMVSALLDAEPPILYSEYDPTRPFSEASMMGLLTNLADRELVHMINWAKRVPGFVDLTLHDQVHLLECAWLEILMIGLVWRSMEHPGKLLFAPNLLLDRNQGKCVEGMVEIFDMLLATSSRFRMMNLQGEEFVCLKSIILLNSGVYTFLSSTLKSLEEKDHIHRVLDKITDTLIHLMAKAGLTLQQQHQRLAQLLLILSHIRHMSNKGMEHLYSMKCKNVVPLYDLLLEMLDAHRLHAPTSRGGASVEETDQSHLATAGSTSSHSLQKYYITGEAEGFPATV
Summary of the method: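 Multiplexed cell-based reporter format in HepG2: chimeric ERa-Gal4 protein drives GAL4-UAS reporter transcription. Fluorescent reporter mRNA quantified by capillary electrophoresis 24 hours after dosing; endpoint fitted as signal gain against DMSO.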

[18] = ATG_M_19_TRANS: Attagene TRANS-FACTORIAL HepG2 Assay for M19 Transcription Factor (Internal Marker) (AID 2282974; active = hit-call score of the fitted dose curve at least 0.9, where 1 is the maximum); details: HepG2 Attagene TRANS-FACTORIAL M19 internal marker reporter
Summary of the method: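 Measured here: internal-marker reporter transcript from HepG2 cells transfected with MRTUs, harvested at 24 h. cDNA PCR products were 6-FAM labelled by primer extension, cut with HpaI for 2 h at 37 C, and resolved by CE.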

[19] = biological target: Estrogen-related receptor gamma (Homo sapiens) (UniProt P62508); experiment: ATG_ERRg_TRANS: Attagene TRANS-FACTORIAL HepG2 Assay for human Estrogen-Related Receptor gamma (ERRg) (AID 2282977; active = hit-call score of the fitted dose curve at least 0.9, where 1 is the maximum;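 note: hits increase reporter signal over DMSO so potencies reflect activators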); details: HepG2 Attagene TRANS reporter, ERRg transactivation
Estrogen-related receptor gamma (Homo sapiens), sequence (P62508 whole entry, looked up, the tested form may be a part): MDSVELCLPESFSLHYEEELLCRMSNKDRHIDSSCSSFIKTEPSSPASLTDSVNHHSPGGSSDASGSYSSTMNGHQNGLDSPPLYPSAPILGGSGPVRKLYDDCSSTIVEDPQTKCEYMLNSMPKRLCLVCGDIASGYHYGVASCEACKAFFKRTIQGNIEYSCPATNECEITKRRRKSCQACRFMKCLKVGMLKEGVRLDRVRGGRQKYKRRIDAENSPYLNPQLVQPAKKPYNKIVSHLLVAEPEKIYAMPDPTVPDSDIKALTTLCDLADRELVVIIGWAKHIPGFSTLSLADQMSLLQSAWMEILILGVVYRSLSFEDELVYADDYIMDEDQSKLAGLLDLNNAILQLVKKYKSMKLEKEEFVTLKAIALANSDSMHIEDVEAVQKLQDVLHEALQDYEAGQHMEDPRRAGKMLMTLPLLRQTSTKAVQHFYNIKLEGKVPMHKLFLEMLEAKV
Summary of the method: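 Transient HepG2 transfectants, 24 h compound exposure, GAL4-UAS reporter mRNA by RT-PCR/6-FAM labelling/capillary electrophoresis; positive direction vs DMSO.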

[20] = biological target: Steroid hormone receptor ERR1 (Homo sapiens) (UniProt P11474); experiment: ATG_ERRa_TRANS: Attagene TRANS-FACTORIAL HepG2 Assay for human Estrogen-Related Receptor alpha (ERRa) (AID 2282971; active = hit-call score of the fitted dose curve at least 0.9, where 1 is the maximum); details: HepG2 Attagene TRANS reporter, ERRa transactivation
Steroid hormone receptor ERR1 (Homo sapiens), sequence (P11474 whole entry, looked up, the tested form may be a part): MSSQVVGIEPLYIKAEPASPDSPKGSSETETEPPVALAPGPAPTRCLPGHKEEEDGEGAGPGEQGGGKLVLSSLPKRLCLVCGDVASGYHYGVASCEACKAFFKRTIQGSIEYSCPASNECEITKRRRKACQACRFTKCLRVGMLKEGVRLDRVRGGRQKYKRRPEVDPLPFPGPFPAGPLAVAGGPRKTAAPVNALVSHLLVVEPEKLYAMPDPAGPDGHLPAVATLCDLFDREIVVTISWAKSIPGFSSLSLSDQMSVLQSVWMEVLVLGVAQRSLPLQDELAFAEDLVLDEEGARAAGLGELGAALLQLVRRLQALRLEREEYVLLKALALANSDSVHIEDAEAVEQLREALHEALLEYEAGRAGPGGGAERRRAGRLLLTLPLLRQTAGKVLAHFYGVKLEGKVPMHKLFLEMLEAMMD
Summary of the method: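 Signal gain relative to DMSO for an ERRa-Gal4 chimeric receptor, read as reporter mRNA by RT-PCR/capillary electrophoresis. Human HepG2 liver cells, transient multiplex reporter transfection, 24 h chemical exposure.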

Measured: AC50

c1ccc2n[nH]nc2c1
not listed: [15] | [16] | [17] | [18] | [19] | [20]
inactive: all other assays above

OCCO
not listed: [4] | [12] | [18] | [19] | [20]
inactive: all other assays above

CCCC(=O)OCCC(C)C
not listed: [12] | [14] | [15] | [18] | [19] | [20]
inactive: all other assays above

COc1ccc2cc(S(=O)(=O)N[C@H](CC(=O)N[C@H](Cc3ccc(CN4[C@H](C)CCC[C@@H]4C)cc3)C(=O)N(C)C(C)C)c3ccc4c(c3)OCO4)ccc2c1
active: [7] 0.564 µM | [9] 11 µM | [17] 11 µM | [13] 11 µM
not listed: [12] | [15] | [18] | [19] | [20]
inactive: all other assays above

CCCCCCCCCCCCO
not listed: [14] | [15] | [19] | [20]
inactive: all other assays above

CC(=O)N1CCN(c2ccc(OC[C@H]3CO[C@](Cn4ccnc4)(c4ccc(Cl)cc4Cl)O3)cc2)CC1
inactive: [3] | [5] | [8] | [10] | [11] | [17]
active: [1] 10 µM | [2] 0.942 µM | [4] 1.58 µM | [6] 49.9 µM | [7] 5.24 µM | [9] 4.84 µM | [16] 8.88 µM | [13] 18.3 µM

Cc1cc(F)ccc1-c1cc(N2CC[C@@H](O)[C@H]2CO)ncc1N(C)C(=O)C(C)(C)c1cc(C(F)(F)F)cc(C(F)(F)F)c1
active: [2] 0.35 µM
not listed: [12] | [14] | [15] | [18] | [19] | [20]
inactive: all other assays above

Clc1ccccc1C(c1ccccc1)(c1ccccc1)n1ccnc1
active: [1] 11.1 µM | [2] 0.589 µM | [4] 11.1 µM | [5] 11.1 µM | [7] 3 µM | [9] 11.1 µM | [16] 4.84 µM | [13] 11.1 µM
inactive: [6] | [8] | [15] | [10] | [11] | [17] | [14] | [19]

CCCCCCCCN(C)CCCCCCCC
active: [2] 26.5 µM | [17] 30.4 µM
not listed: [15] | [18] | [20]
inactive: all other assays above

O=C(OCCCCCCOC(=O)c1ccccc1)c1ccccc1
not listed: [3] | [14] | [18]
inactive: all other assays above
